Reference: PubChem BioAssay
Active and inactive are the calls of the source.

Legend:
[1] = E. coli DRC41 culture turbidity changes, primary screen, E. coli filamentation inducer project, strain DRC41, OD650, 48 h (AID 1152);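 note: E. coli MC1000 strain DRC41 lacking acrAB efflux pump and sulA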; details: E. coli DRC41 (acrAB sulA), higher = more signal, called active from +8 up or from −8 down
[2] = small-molecule binders of probe aLefty1, primary screen, biochemical, small-molecule microarray, 635/667 nm fluorescence (AID 1153); details: higher = more signal;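 note: score merges spot fluorescence with signal-to-noise ratio from the scanned slide images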
[3] = PSAC antagonists in infected red cells, primary screen, cell-based, P. falciparum Indochina, OD700, 1 h (AID 1154); details: P. falciparum Indochina infected RBC osmotic lysis, higher = more signal, called active from +8 up or from −8 down
[4] = PSAC antagonists in infected red cells, primary screen, cell-based, P. falciparum Indochina, OD700, 2 h (AID 1155);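 note: lysis reports solute entry through the parasite surface anion channel PSAC; channel blockers reduce lysis of infected cells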; details: P. falciparum Indochina infected erythrocytes, osmotic lysis OD700; higher = more signal, called active from +8 up or from −8 down
[5] = osmotic lysis modulators in infected erythrocytes, primary screen, PSAC antagonist project, cell-based, P. falciparum Indochina, OD700, 3 h (AID 1156); details: higher = more signal, called active from +8 up or from −8 down
[6] = PSAC antagonists in infected red cells, primary screen, cell-based, P. falciparum Indochina, OD700, 18 h (AID 1157); details: P. falciparum Indochina infected erythrocytes, osmotic lysis OD700, 18 h; higher = more signal, called active from +8 up or from −8 down
[7] = modulators of S6 phosphorylation in cells, primary screen, cell-based, A549, cytoblot, luminescence, serum-stimulated (AID 1158); details: A549 phospho-S6 cytoblot, 5 h, higher = more signal;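 note: serum-stimulated A549 lung adenocarcinoma cells; signal is phosphorylated S6 detected by cytoblot immunostaining with HRP secondary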
[8] = target: NADPH oxidase 2 (Homo sapiens) (UniProt P04839); assay: NOX2-dependent H2O2 signal modulators, primary screen, NOX inhibitor project, cell-based, HEK293-NOX2, PMA-stimulated, Amplex Red fluorescence (AID 1159); details: 45 min, higher = more signal, called active from +8 up or from −8 down; note: test concentration not given here
[9] = target: NADPH oxidase 4 (Homo sapiens) (UniProt Q9NPH5); assay: NOX4-dependent H2O2 signal modulators, primary screen, NOX inhibitor project, cell-based, HEK293-NOX4, tetracycline-induced, Amplex Red fluorescence (AID 1160); details: 45 min, higher = more signal, called active from +8 up or from −8 down
[10] = target: NADPH oxidase 5 (Homo sapiens) (UniProt Q96PH1); assay: NOX5-dependent H2O2 signal modulators, primary screen, NOX inhibitor project, cell-based, HEK293-NOX5, Amplex Red fluorescence (AID 1161); details: HEK293-NOX5, ionomycin, 45 min, higher = more signal
[11] = A549 cell viability effects, profiling panel, calcein-AM fluorescence, 48 h, basal (AID 1162); details: higher = more signal; note: test concentration not given here
[12] = adipocyte viability effects, profiling panel, cell-based, 3T3-L1 adipocytes, calcein-AM fluorescence, 48 h, basal (AID 1163); details: 3T3-L1 adipocytes viability, higher = more signal; note: test concentration not given here
[13] = HepG2 cell viability effects, profiling panel, calcein-AM fluorescence, 48 h, basal (AID 1164); details: higher = more signal; note: test concentration not given here
[14] = MM1S cell viability effects, profiling panel, calcein-AM fluorescence, 48 h, basal (AID 1165); details: higher = more signal;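 note: viability of MM1S multiple myeloma cells under basal unstimulated conditions; test concentration not given here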
[15] = basal RPMI8226 viability, no added stimulus, profiling panel, cell-based, calcein-AM fluorescence, 48 h, PK04 Diversity Set (AID 1166); details: RPMI8226 myeloma viability, higher = more signal;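 note: cells grown under basal conditions without added stimulus; test concentration not given here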
[16] = basal HepG2 mitochondrial membrane potential changes, profiling panel, cell-based, JC-1 fluorescence, 24 h, 100 nL compound (AID 1167); details: higher = more signal; note: test concentration not given here
[17] = basal 3T3-L1 adipocyte mitochondrial potential changes, profiling panel, cell-based, JC-1 fluorescence, 3T3-L1 adipocytes, 24 h, 100 nL compound (AID 1168); details: JC-1 mitochondrial fluorescence, higher = more signal, called active from +8 up or from −8 down; note: test concentration not given here
[18] = basal RPMI8226 mitochondrial membrane potential changes, profiling panel, cell-based, JC-1 fluorescence, 24 h, 100 nL compound (AID 1169); details: RPMI8226 myeloma, JC-1 mitochondrial potential fluorescence, higher = more signal; note: test concentration not given here
[19] = basal MM1S mitochondrial membrane potential changes, profiling panel, cell-based, JC-1 fluorescence, 24 h, 100 nL compound (AID 1170); details: higher = more signal; note: test concentration not given here
[20] = A549 lung cancer cell viability effects, profiling panel, resazurin fluorescence, 24 h, PK04 Diversity Set (AID 1171); details: higher = more signal, called active from +8 up or from −8 down; note: test concentration not given here

Sequence of NADPH oxidase 5 (Homo sapiens) (Q96PH1 whole entry, looked up): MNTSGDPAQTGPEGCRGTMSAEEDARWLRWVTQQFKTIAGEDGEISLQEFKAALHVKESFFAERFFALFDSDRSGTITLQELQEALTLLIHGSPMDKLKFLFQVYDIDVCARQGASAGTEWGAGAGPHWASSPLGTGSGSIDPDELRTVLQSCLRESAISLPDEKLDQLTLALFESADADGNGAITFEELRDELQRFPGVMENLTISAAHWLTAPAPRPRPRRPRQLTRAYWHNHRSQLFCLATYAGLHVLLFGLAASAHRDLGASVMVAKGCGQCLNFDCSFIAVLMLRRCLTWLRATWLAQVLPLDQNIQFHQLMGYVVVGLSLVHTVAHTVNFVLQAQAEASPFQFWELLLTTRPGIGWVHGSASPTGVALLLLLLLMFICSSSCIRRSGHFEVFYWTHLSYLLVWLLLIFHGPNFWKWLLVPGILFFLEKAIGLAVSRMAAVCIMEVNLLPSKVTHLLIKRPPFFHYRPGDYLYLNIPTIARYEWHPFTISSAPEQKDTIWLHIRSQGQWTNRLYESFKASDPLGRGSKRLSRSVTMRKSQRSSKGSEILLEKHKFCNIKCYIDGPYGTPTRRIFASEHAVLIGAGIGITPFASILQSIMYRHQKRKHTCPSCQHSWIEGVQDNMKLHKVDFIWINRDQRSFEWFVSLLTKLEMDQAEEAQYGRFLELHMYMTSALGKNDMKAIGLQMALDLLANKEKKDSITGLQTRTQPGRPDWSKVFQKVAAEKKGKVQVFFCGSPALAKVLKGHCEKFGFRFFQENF
Sequence of NADPH oxidase 4 (Homo sapiens) (Q9NPH5 whole entry, looked up): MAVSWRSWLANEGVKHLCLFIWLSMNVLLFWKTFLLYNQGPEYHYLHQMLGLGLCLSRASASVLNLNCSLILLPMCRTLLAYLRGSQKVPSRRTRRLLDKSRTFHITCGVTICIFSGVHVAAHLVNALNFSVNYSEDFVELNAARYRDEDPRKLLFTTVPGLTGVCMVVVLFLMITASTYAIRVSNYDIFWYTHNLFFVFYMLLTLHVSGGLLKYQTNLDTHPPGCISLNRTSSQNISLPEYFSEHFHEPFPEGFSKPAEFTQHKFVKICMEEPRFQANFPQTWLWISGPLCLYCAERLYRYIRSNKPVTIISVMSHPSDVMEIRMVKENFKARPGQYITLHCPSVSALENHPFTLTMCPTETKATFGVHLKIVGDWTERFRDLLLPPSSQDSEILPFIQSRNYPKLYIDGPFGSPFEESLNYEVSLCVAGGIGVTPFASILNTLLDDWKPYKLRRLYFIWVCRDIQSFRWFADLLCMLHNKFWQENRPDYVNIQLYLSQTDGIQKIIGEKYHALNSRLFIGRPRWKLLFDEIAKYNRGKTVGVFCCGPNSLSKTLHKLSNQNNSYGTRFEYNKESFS
Sequence of NADPH oxidase 2 (Homo sapiens) (P04839 whole entry, looked up): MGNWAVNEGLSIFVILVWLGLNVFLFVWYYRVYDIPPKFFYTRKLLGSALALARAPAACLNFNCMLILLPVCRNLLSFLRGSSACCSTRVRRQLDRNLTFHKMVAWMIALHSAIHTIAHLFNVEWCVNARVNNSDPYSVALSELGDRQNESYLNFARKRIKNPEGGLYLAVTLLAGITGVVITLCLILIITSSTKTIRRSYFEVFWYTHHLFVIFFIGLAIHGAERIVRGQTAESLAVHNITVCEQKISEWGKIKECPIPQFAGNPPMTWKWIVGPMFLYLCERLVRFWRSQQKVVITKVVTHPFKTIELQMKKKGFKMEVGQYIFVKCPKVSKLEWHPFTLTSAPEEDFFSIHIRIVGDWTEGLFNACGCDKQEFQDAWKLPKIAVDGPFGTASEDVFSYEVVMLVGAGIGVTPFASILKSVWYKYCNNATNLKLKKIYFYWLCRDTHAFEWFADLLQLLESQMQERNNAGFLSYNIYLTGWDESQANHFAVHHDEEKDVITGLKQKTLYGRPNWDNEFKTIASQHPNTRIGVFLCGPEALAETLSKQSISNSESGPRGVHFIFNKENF

SMILES	z-score [1]	composite z-score [2]	z-score [3]	z-score [4]	z-score [5]	z-score [6]	z-score [7]	z-score [8]	z-score [9]	z-score [10]	z-score [11]	z-score [12]	z-score [13]	z-score [14]	z-score [15]	z-score [16]	z-score [17]	z-score [18]	z-score [19]	z-score [20]
CCCCCN1CC=CC23O[C@@H]4C=CCOC(=O)[C@@H]4[C@H]2C(=O)N(C(CO)C(C)C)[C@@H]3C1=O (stereo not given in full)	0.374 (inactive)	-0.0479	0.901 (inactive)	0.661 (inactive)	0.445 (inactive)	0.307 (inactive)	-0.0997	0.965 (inactive)	0.694 (inactive)	1.24	-0.0343	-0.372	-0.0721	0.949	0.12	-0.794	0.196 (inactive)	-0.0576	0.782	0.0963 (inactive)
CC(C)(C)N1C(=O)[C@H]2[C@H]3[C@H](O)[C@H](O)CC(=NOCc4ccccc4)[C@@H]3CC[C@H]2C1=O	0.831 (inactive)	-0.0162	0.464 (inactive)	-1.53 (inactive)	0.877 (inactive)	-2.27 (inactive)	0.581	-1.57 (inactive)	0.413 (inactive)	0.791	0.366	0.218	0.586	-0.0096	0.519	0.858	-0.249 (inactive)	0.701	-1.01	-1.58 (inactive)
C[C@@H]1C=CCC(=O)OC[C@H](C)C(=O)N2CCC[C@H]2C(=O)OC1	0.665 (inactive)	-0.384	0.29 (inactive)	0.149 (inactive)	1.11 (inactive)	0.097 (inactive)	-0.39	-0.49 (inactive)	0.445 (inactive)	-0.764	-0.581	0.0764	-0.492	0.13	-0.665	-0.248	-1.27 (inactive)	0.363	-0.583	-0.0059 (inactive)
C=CCOC(=O)[C@H]1[C@@H]2C(=O)O[C@@H](c3ccccc3)[C@@H](c3ccccc3)N2[C@@H](c2ccc(OCCOC(=O)[C@H]3C[C@H]4C(=O)N5CCC[C@H]5C(=O)N4[C@H]3c3cccc(OCCO)c3)cc2)[C@]12C(=O)Nc1ccc(I)cc12	-0.709 (inactive)	1.72	0.491 (inactive)	0.641 (inactive)	-2.53 (inactive)	0.131 (inactive)	-0.0041	-0.669 (inactive)	0.165 (inactive)	0.261	-0.0113	0.199	0.144	0.817	-0.452	-0.0589	-0.518 (inactive)	-0.855	-0.122	0.9 (inactive)
O=C1[C@H]2[C@H]3[C@H](O)[C@H](O)CC(=NO[C@@H]4O[C@H](CO)[C@@H](O)[C@H](O)[C@H]4O)[C@H]3CC[C@H]2C(=O)N1Cc1ccc2c(c1)OCO2	0.614 (inactive)	0.122	15.5 (active)	2.09 (inactive)	0.0435 (inactive)	1.04 (inactive)	-0.438	-2.58 (inactive)	0.514 (inactive)	1.55	1.26	-1	-0.254	-0.19	0.0119	-0.102	0.48 (inactive)	-0.0781	-1.13	0.443 (inactive)
COc1ccc(COC(=O)NN=C2C[C@@H](O)[C@@H](O)[C@@H]3[C@@H]4C(=O)N(c5ccc(F)cc5F)C(=O)[C@@H]4CC[C@@H]23)cc1	0.0009 (inactive)	0.235	5.54 (inactive)	0.54 (inactive)	1.15 (inactive)	0.302 (inactive)	0.281	1.5 (inactive)	-1.98 (inactive)	-1.12	-0.102	0.257	-0.987	-0.738	-0.952	0.556	0.301 (inactive)	-0.195	0.627	0.909 (inactive)
CCN1C(=O)[C@H]2[C@H]3[C@H](O)[C@H](O)CC(=NOCC=C(C)CCC=C(C)C)[C@H]3CC[C@H]2C1=O	0.376 (inactive)	-0.0518	0.955 (inactive)	-0.506 (inactive)	-0.527 (inactive)	-0.163 (inactive)	-0.0053	-0.516 (inactive)	0.301 (inactive)	-1.52	-0.107	0.393	-0.118	0.805	0.169	-0.702	0.0735 (inactive)	0.568	0.0613	-1.01 (inactive)
COC(=O)[C@H](C)NC(=O)CCC1CC(OC(=O)NCc2cccc3ccccc23)CC2(CCCC(COC(=O)NCCc3ccc(Cl)cc3)O2)O1 (stereo not given in full)	0.434 (inactive)	-0.375	0.119 (inactive)	-0.214 (inactive)	-0.801 (inactive)	-0.193 (inactive)	0.362	0.779 (inactive)	1.18 (inactive)	1.55	0.346	0.118	0.0326	-0.333	-0.94	0.159	-0.294 (inactive)	-0.318	-0.197	0.871 (inactive)
O=C1[C@H]2[C@H]3[C@H](O)[C@H](O)CC(=NOC[C@@H](O)COCc4ccco4)[C@H]3CC[C@H]2C(=O)N1C1CCCCC1	-0.708 (inactive)	0.0245	1.6 (inactive)	-1.23 (inactive)	0.786 (inactive)	-2.32 (inactive)	0.988	-2.55 (inactive)	-0.583 (inactive)	-1.66	-1.03	0.979	0.187	0.29	-1.01	-0.322	-0.236 (inactive)	-1.02	-0.611	-0.381 (inactive)
